High-throughput results: PubChem, National Center for Advancing Translational Sciences (NCATS)
In the library only some 9.3% were active in any assay of this set; here they are far more common.
SMN2 splice enh: SMN2 splice variant enhancement; AID 1458; 2.8% of 210,000 active; HEK293 SMN2-luciferase splicing reporter, luminescence, 30-36 h; Potency, µM (series often up to 46.1 µM), for inactives: top-dose activity change, positive = activation, actives largely listed as activators; further: % of control where 0% means no effect; nearly all actives have a fitted effect of over 55% in size
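qHTS luciferase splicing reporter: luminescence rises when SMN2 exon 7 is included in transfected HEK293 cells. Compound exposure lasted 30-36 h at 37C, with 4.5 mM final sodium butyrate as control, followed by a ONE-Glo read.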
ELG1 DNA repair: blocks ELG1-dependent DNA repair in HEK293T cells; HEK293T ELG1-luciferase reporter, luminescence, 16 h; DNA damage induced by 5-fluorouridine; 2.3% of 330,000 active; Potency, µM (series often up to 46.1 µM), without a hit: top-dose activity change, negative = inhibition, actives largely listed as inhibitors; further: on the % scale 0 is the no-effect control and ±100 the full control effect; nearly all actives have a fitted effect of over 55% in size
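In this reporter screen, reduction of luminescence relative to DMSO vehicle indicated activity. Compounds and 5-fluorouridine were added together to 2,000 cells per well, incubated for 16 hr at 37 °C, then developed with ONE-Glo.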
Rab9 promoter act: activates the Rab9 promoter. 2.8% of 320,000 active. Huh7 Rab9 promoter-luciferase reporter, luminescence, 24 h. Potency, µM (top dose mostly 9.22 µM), for inactives: top-dose activation, negative = inhibition, hits mostly activators; further: % of control where 0% means no effect; nearly all actives have a fitted effect of over 60% in size
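Cells were plated at 1500 per well in reduced-serum medium with 10% FBS and left 2 h. Compound in DMSO was then added for 24 h at 37 °C. Reporter signal was read by luminescence after 10 min with luciferase detection reagent.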
FLuc modulator: firefly luciferase modulation, counter-screen for miR-21 project; P08659; purified FLuc, Km substrates, luminescence inhibition; Potency, µM (series often up to 57.5 µM), for the others: at the highest dose activity change, negative = inhibition, hits mostly inhibitors; 6.9% of 360,000 active;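 further: plate controls were vehicle for no effect and reference inhibitor for full effect; nearly all actives have a fitted effect of over 55% in size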
Target sequence (P08659 whole entry, looked up): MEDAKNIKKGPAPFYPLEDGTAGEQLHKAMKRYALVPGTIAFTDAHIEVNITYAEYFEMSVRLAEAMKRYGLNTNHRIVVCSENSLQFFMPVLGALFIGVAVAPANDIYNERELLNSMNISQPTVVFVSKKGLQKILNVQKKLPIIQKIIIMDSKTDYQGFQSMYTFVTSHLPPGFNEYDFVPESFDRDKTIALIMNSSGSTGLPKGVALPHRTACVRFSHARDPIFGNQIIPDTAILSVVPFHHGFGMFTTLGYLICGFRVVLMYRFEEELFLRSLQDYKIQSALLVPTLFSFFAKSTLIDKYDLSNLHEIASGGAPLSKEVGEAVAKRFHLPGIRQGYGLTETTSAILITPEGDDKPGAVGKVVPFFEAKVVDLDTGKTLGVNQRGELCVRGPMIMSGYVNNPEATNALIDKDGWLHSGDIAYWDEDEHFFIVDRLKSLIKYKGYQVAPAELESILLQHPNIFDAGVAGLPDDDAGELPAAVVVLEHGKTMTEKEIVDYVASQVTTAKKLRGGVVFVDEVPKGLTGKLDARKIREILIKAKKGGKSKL
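Purified P. pyralis luciferase, 10 nM final, with Km-level 10 uM D-luciferin and 10 uM ATP in 50 mM Tris acetate pH 7.5, 10 mM Mg acetate, 0.01% Tween-20, 0.05% BSA; 6-point qHTS titration about 60 µM downward; luminescence read.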
NPC1 prom act: activates the NPC1 promoter; 2.4% of 320,000 active; Huh7 NPC1 promoter luciferase reporter, 24 h; Potency, µM (series often up to 9.22 µM), for inactives: at the highest dose activation, most hits filed as activators; AID 485313; further: % of control where 0% means no effect; nearly all actives have a fitted effect of over 60% in size
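Huh7 cells stably carrying NPC1 promoter–luciferase, plated in Opti-MEM with 10% FBS for 2 h, were exposed to compound in DMSO for 24 h at 37 °C; luciferase reagent was added for 10 min and luminescence read.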
ELG1 genotox: genotoxicity induction in ELG1-luciferase HEK293T cells; HEK293T ELG1-luciferase reporter, luminescence, 16 h; Potency, µM (highest dose often 46 µM), for inactives: at the top dose activity change, positive = activation, usual class: activators; 1.3% of 330,000 active; AID 504466; further: % of control where 0% means no effect; nearly all actives have a fitted effect of over 60% in size
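Step 1: seed 2,000 HEK293T ELG1-luciferase cells per well. Step 2: add compound or DMSO, incubate 16 hr at 37 °C. Step 3: ONE-Glo, 30 min at room temperature, read luminescence.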
* hit, by the source's call; ? = inconclusive; . = not tested or not shown; [ ] = another dose, or the depositor's remark. The call rests on the fitted dose curve; in most records, active means well fitted curve in the direction sought with a large enough effect; inconclusive means small, poorly fitted or top-dose-only effect, or another doubt; inactive means no such curve, though single readings can be large; an effect the other way counts as inactive or inconclusive. Potency means the concentration at half of the fitted maximal effect.

SMILES	SMN2 splice enh	ELG1 DNA repair	Rab9 promoter act	FLuc modulator	NPC1 prom act	ELG1 genotox
O=C(N/N=C/C(Br)=C\c1ccccc1)c1ccco1	.	?	3.98µM*	3.01µM*	2.51µM*	?
Cc1onc(-c2ccccc2)c1C(=O)NC(=S)NNC(=O)c1ccco1	.	23.1µM*	-1.8%	1.7%	2.7%	1.8%
CCOC(=O)C1=C(COC(=O)/C=C/c2ccccc2Cl)NC(=O)NC1C (configuration not stated)	.	?	27.0%	26.9µM*	2.6%	?
Cc1cc(NC(=O)CCCn2ccc([N+](=O)[O-])n2)n(Cc2ccc(F)cc2)n1	.	-1.1%	1.4%	-3.0%	-4.0%	-2.1%
CC1CN(C(=O)Cn2cc(S(=O)(=O)CC(=O)N3CCOCC3)c3ccccc32)CC(C)O1 (configuration not stated)	.	16.5%	0.0%	0.4%	-1.7%	-1.2%
NC(=O)c1ccc(NC(=O)c2cccc(Oc3ccccc3)c2)cc1	-6.5%	3.7%	-6.7%	4.9%	-1.4%	10.2%
O=C(Nc1nnc(SCc2ccccc2)s1)C1=COCCO1	.	?	3.55µM*	?	3.55µM*	?
Fc1ccc(CSc2nsc(SCc3ccc(F)cc3)n2)cc1	-5.0%	6.9%	-4.5%	-1.1%	1.6%	-3.3%
CC(C)C[C@@H](CSc1ccc(Br)cc1)N1CCN(CC(C)C)CCC1=O	.	?	19.8%	15.1µM*	?	4.8%
CCOC(=O)c1[nH]c(C)c(C(=O)OCC(=O)N2CCc3ccccc32)c1C	-0.6%	-1.4%	-1.5%	-0.8%	-3.1%	16.7%
CCCOc1ccc(C(=O)CCC(=O)NNC(=O)c2cccs2)cc1	.	3.6%	-1.1%	?	-8.2%	-0.7%
O=C(Nc1nc2cc3c(cc2s1)OCCO3)C1=COCCO1	.	?	-24.5%	0.0536µM*	-23.0%	?
CCC(=O)NCCc1nc2cc(NC(=O)c3cccc(Br)c3)ccc2n1C	.	.	.	21.3µM*	.	.
N#C/C(=C/c1cn(-c2ccccc2)nc1-c1cccc(OCc2ccc(F)cc2)c1)C(=O)NCCCn1ccnc1	13.2%	14.6µM*	-3.2%	?	-1.5%	-6.6%
O=C(Nc1nc2c(ccc3ccccc32)s1)c1ccco1	24.0%	?	?	13.5µM*	?	6.4%
CC(=O)N1CCC2(CC1)CCN(c1ccccn1)CC2	-0.4%	.	.	.	.	.
C[C@H](CO)N1C[C@H](C)[C@@H](CN(C)CC2CCCCC2)Oc2ccc(NC(=O)Cn3cnnn3)cc2C1=O	.	13.9%	.	.	.	-2.0%
Cc1ccc(C)c(-c2csc(Nc3ncccn3)n2)c1	.	?	8.2%[1.84 µM]	-1.1%	15.2%	6.8%
O=C(Nc1ccc(F)cc1)Nc1ccccc1F	15.8µM*	?	1.41µM*	7.57µM*	2.51µM*	?
O=C(Cc1ccccc1)Nc1ccc(-c2nnc(-c3ccco3)o2)cc1	1.0%	15.2%	7.9%	2.9%	-0.2%	2.3%
CN(CC(=O)NCc1ccccc1Cl)S(=O)(=O)c1ccc2c(c1)c(=O)n(C)c(=O)n2C	-23.9%	.	.	-0.6%	.	.
Cc1cc(F)ccc1NC(=O)c1sc2nc(-c3cccs3)ccc2c1N	10µM*	.	.	2.7%	.	.
CC(NC(=O)Cn1c(NCCO)nc2ccccc21)C1CC2CCC1C2 (configuration not stated)	-4.8%	19.0%	3.9%	-0.9%	-4.1%	-5.0%
CC(=O)N1CCc2cc(S(=O)(=O)NC(CC(C)C)C(=O)Nc3cc(C)cc(C)c3)ccc21 (configuration not stated)	6.2%	.	.	-1.9%	.	.
CCC(=O)c1ccc(/C=C/c2nc3ccccc3n2C)o1	3.16µM*	?	0.316µM*	3.38µM*	0.501µM*	-2.9%
COc1ccc([C@H]2CC(=O)C=C(c3cc4ccccc4s3)C2)cc1OC	.	?	-2.3%	-19.5%	-3.1%	-4.2%
COc1ccc(C)cc1NC(=O)c1sc2nc(-c3ccc(F)cc3)cn2c1C	.	.	.	2.6%	.	.
O=C(c1ccc(S(=O)(=O)Nc2ccccc2F)cc1)N1CCC1	.	12.7%	1.1%	-1.0%	-0.3%	-2.4%
